# Reference: ChEMBL document CHEMBL1961873, “Compounds: GSK PKIS; Assays: Nanosyn kinase panel” (2012)
# Tests used:
# [1] = biological target: Sphingosine kinase 1 (Homo sapiens) (UniProt Q9NYA1); conditions: at 1 µM;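 further: mean SPHK1 inhibition value reported from the GSK PKIS kinase panel screen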
# [2] = biological target: T1, Sphingosine kinase 2 (Homo sapiens) (UniProt Q9NRA0); conditions: at 0.1 µM
# T1 sequence (whole entry): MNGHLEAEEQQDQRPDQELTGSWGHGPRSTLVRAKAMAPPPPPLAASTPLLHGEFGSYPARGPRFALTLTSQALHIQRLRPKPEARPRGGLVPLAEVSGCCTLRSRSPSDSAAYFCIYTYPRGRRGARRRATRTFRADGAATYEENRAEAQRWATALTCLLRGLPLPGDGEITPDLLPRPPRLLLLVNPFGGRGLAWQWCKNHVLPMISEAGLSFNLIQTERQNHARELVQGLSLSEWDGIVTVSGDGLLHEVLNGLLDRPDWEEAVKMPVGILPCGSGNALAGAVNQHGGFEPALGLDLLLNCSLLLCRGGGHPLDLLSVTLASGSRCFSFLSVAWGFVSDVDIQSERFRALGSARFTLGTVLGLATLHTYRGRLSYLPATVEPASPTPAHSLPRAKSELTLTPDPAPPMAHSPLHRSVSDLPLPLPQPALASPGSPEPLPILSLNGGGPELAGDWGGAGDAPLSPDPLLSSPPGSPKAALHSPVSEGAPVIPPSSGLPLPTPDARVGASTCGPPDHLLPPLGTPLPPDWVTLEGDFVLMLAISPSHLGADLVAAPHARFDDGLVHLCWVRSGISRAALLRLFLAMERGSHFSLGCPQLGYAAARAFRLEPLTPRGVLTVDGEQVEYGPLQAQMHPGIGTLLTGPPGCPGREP
# [3] = biological target: T1, Sphingosine kinase 2 (Homo sapiens); conditions: at 1 µM
# [4] = biological target: Casein kinase II subunit alpha (Homo sapiens) (UniProt P68400); conditions: at 0.1 µM
# [5] = biological target: Casein kinase II subunit alpha (Homo sapiens) (UniProt P68400); conditions: at 1 µM
# [6] = biological target: T2, Inhibitor of nuclear factor kappa-B kinase subunit alpha (Homo sapiens) (UniProt O15111); conditions: at 0.1 µM
# T2 sequence (whole entry): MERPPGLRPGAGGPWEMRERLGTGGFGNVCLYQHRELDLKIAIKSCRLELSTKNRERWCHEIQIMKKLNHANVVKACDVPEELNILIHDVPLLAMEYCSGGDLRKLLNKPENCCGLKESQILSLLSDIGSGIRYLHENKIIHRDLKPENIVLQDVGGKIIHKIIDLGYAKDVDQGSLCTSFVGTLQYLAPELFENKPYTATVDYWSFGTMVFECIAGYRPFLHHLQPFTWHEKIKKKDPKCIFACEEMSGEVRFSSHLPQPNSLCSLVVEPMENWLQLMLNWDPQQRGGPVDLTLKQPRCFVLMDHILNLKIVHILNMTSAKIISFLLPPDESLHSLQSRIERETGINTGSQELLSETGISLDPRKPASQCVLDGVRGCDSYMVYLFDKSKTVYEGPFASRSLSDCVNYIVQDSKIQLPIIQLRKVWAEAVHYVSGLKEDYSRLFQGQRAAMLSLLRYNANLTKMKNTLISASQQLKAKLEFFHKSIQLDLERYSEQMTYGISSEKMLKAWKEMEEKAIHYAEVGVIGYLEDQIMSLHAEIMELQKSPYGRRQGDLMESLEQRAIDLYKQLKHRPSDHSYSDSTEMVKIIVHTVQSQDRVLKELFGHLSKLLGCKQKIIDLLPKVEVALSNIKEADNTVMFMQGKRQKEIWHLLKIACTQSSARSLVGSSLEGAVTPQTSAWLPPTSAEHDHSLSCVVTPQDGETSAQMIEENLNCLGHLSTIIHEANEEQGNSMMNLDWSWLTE
# [7] = biological target: T2, Inhibitor of nuclear factor kappa-B kinase subunit alpha (Homo sapiens); conditions: at 1 µM
# [8] = biological target: T3, Inhibitor of nuclear factor kappa-B kinase subunit beta (Homo sapiens) (UniProt O14920); conditions: at 0.1 µM
# T3 sequence (whole entry): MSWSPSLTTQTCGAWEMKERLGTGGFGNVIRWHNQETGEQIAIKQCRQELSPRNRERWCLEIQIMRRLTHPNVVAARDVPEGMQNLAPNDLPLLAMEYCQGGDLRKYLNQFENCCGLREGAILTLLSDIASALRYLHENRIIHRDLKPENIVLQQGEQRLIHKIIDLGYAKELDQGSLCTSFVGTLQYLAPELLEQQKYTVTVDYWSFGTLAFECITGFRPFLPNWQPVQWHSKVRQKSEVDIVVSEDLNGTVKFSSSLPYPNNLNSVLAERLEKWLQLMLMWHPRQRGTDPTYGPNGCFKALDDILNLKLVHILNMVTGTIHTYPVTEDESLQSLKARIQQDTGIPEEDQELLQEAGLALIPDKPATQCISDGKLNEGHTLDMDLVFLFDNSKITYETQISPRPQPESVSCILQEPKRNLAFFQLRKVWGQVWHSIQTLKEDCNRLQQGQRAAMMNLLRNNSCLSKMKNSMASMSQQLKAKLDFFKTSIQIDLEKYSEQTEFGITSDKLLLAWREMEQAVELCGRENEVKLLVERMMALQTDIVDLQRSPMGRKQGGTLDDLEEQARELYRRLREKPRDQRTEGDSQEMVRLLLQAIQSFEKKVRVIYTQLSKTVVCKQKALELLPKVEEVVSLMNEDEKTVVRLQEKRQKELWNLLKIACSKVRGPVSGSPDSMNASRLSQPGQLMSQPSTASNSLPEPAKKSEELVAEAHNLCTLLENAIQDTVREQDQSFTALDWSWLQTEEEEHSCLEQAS
# [9] = biological target: T3, Inhibitor of nuclear factor kappa-B kinase subunit beta (Homo sapiens); conditions: at 1 µM
# [10] = biological target: T4, Inhibitor of nuclear factor kappa-B kinase subunit epsilon (Homo sapiens) (UniProt Q14164); conditions: at 0.1 µM;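 further: mean inhibition of IKKε reported, from the GSK PKIS dataset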
# T4 sequence (whole entry): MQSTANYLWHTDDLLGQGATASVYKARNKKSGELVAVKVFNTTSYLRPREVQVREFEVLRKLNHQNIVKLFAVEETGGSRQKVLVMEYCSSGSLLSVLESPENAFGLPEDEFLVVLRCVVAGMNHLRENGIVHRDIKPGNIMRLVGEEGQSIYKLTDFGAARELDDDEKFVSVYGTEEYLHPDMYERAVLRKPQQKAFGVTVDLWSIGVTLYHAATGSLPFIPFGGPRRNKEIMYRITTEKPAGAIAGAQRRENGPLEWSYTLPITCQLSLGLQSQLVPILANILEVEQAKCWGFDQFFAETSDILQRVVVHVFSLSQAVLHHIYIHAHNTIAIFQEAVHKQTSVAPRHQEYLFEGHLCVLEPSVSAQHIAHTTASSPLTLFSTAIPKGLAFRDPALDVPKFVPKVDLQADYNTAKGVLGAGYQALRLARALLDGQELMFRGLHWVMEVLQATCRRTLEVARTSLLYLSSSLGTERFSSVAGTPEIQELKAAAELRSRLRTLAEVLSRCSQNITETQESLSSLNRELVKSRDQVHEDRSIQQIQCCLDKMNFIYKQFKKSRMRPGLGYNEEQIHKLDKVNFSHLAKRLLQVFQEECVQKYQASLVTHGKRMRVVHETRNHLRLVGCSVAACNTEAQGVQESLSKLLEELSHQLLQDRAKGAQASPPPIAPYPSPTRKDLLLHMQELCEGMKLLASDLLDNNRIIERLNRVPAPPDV
# Chain of Sphingosine kinase 1 (Homo sapiens) (Q9NYA1 whole entry): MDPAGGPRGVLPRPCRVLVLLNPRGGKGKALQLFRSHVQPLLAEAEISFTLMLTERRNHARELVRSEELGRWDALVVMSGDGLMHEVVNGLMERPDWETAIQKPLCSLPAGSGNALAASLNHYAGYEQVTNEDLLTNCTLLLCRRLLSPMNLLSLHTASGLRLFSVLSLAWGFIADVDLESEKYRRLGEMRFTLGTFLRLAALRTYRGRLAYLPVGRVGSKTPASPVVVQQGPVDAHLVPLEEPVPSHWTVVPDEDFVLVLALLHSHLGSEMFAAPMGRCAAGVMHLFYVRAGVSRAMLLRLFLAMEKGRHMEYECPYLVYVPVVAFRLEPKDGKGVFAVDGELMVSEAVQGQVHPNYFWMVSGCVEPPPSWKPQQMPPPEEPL
# Chain of Casein kinase II subunit alpha (Homo sapiens) (P68400 whole entry, looked up): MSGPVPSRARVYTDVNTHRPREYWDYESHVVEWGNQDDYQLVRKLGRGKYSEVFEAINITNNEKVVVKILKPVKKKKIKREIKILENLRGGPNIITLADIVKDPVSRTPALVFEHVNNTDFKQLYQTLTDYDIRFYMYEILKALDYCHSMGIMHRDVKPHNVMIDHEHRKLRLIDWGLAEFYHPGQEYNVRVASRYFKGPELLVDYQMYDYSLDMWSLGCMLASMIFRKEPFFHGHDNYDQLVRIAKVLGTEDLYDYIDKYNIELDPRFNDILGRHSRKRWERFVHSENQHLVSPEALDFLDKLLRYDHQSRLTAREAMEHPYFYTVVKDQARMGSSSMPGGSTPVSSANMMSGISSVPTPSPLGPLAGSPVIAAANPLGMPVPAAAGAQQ
Compound,inhibition [1] [%],inhibition [2] [%],inhibition [3] [%],inhibition [4] [%],inhibition [5] [%],inhibition [6] [%],inhibition [7] [%],inhibition [8] [%],inhibition [9] [%],inhibition [10] [%]
O=C(O[C@H]1CN[C@H](C#Cc2cc3ncnc(Nc4ccc(Cc5ccccc5)cc4)c3s2)C1)N1CCOCC1,-1.06,-1.12,-1.6,6.95,1.52,6.44,1.74,4,0.81,3.09
CC(C)COC(=O)c1ccc2c(c1)/C(=C/Nc1ccc(S(N)(=O)=O)cc1)C(=O)N2,1.92,-0.06,-0.44,7.86,47.2,-1.06,3.25,-0.4,6.93,46.2
CCN1CCC(CC(=O)Nc2n[nH]c3nnc(-c4cccc(F)c4F)cc23)CC1,1.84,-1.05,0,5.23,2.82,4.71,0.12,5.28,3.6,4.71
Clc1ccc(-c2nn3ncccc3c2-c2ccnc(Nc3ccccc3)n2)cc1,-1.12,-0.19,0.98,1.72,1.08,-0.83,0.14,-3.05,-3.62,1.23
COc1ccc2[nH]c3c4[nH]c5ccc(OC)cc5c4c4c(c3c2c1)C(=O)NC4=O,-1.68,-2.46,-0.32,6.4,15.9,5.28,6.84,3.54,4.71,13.5
CCCN(CCS(C)(=O)=O)Cc1ccc(-c2ccc3ncnc(Nc4ccc(OCc5cccc(F)c5)c(Cl)c4)c3c2)o1,0.07,0.75,0.76,4.77,9.35,3.79,2.86,0.53,0.26,2.17
NS(=O)(=O)c1ccc(N/N=C2\C(=O)Nc3ccc4ncccc4c32)cc1,-1.18,0.16,7.47,5.01,32.2,9.67,20,4.79,26,8.67
O=C(Nc1n[nH]c2cc(-c3ccc(F)cc3)ccc12)C1CC1,0.32,0.15,-0.37,2.04,0.79,4.81,-0.71,4.46,2.08,4.25
Cc1cccc2c1NC(=O)/C2=N\Nc1ccc(S(N)(=O)=O)cc1,1.88,-0.11,0.27,-0.53,0.34,2.87,0.58,2.93,3.79,3.32
CCn1cc(-c2ccnc3[nH]ccc23)c(-c2cccc(NC(=O)Nc3ccc(OCc4ccccc4)cc3)c2)n1,-4.04,-0.83,-0.59,9.36,-1.27,1.99,-6.8,4.3,5.23,-4.18
Fc1ccc(-c2cc(-c3c[nH]nc3-c3ccccn3)ccn2)cc1,-2.44,-0.74,-0.12,3.83,11.9,5.34,3.99,5.76,9.85,8.65
CCOc1ccc2c(-c3ccnc(Nc4cccc(C(F)(F)F)c4)n3)cnn2n1,-1.13,2.38,-1.13,5.72,7.82,11.5,6.76,4.08,3.66,8.35
CCCN1CCC(c2ccc(Nc3nc(Nc4cc(F)ccc4C(N)=O)c4cc[nH]c4n3)c(OC)c2)CC1,-2.44,0,0,32.4,70.3,2.7,18.7,0.13,7.11,6.68
CCc1nn2ncccc2c1-c1ccnc(NC2CC2)n1,0.9,0,0.3,1.46,4.59,3.61,6.96,4.78,3.76,4.47
Nc1ncc(-c2cccc(S(N)(=O)=O)c2)c2scc(-c3ccc(F)c(Cl)c3)c12,-4.57,-1.05,0.43,9.52,3.4,-2.46,-3.58,3,5.65,7.15
c1ccc(COc2ccc(Nc3ncnc4ccc(-c5ccco5)cc34)cc2)cc1,0.95,-2.53,1.35,1.23,4.42,-5.49,0.49,1.07,0.01,4.51
Fc1ccc(-c2nn3ncccc3c2-c2ccnc(Nc3ccc4c(c3)OCCO4)n2)cc1,0.16,0,0.35,2.03,0.07,9.88,7.87,5.46,4.62,5.66
N#Cc1c(NC(=O)CN2CCOCC2)sc2c1CCCC2,-2.59,1.39,-0.6,6.02,10.9,6.78,6.16,4.25,5.09,9.02
COc1cccc(-c2c[nH]c3c(N/N=C/c4ccncc4)ncnc23)c1,0.2,1.73,-1,8.8,43.7,9.76,9.01,2.82,1.73,2.96
CCNC(=O)O[C@H]1CN[C@H](C#Cc2cc3ncnc(Nc4ccc(OCc5cccc(F)c5)c(Cl)c4)c3s2)C1,-0.72,0.52,-3.06,0.94,-1.06,2.78,-6.68,3.34,1.97,2.87
CC1=C(C(=O)Nc2cc(Cl)c3[nH]ncc3c2)C(c2ccc(C(F)(F)F)cc2)CC(=O)N1 (stereo not given),-1.96,0.58,0.72,3.06,1.13,4.43,4.34,3.26,5.73,4.64
CCn1c(-c2nonc2N)nc2c(C#CC(C)(C)O)nc(OC[C@H](N)c3ccccc3)cc21,0.93,-0.49,0,1.82,4.54,3.2,2.58,1.71,4.92,8.21
CC(C)(CO)CNC(=O)c1ccc2c(c1)/C(=N/Nc1ccc(S(N)(=O)=O)cc1)C(=O)N2,0.62,0.34,0.16,2.49,23.5,4.85,3.43,3.25,0.5,14.3
Nc1nc(-c2cccc(Cl)c2)c(-c2ccc3ncccc3n2)s1,-3.27,0.78,0.1,4.99,15.3,10.6,13.9,8.18,7.33,9.04
Cc1ccc(O)cc1Nc1ccnc2cc(-c3ccccn3)ccc12,0.38,0.62,-0.19,1.53,-1.39,1.97,-1.79,6.75,1.3,5.73
CN(C)CCOc1ccc(-c2nc(-c3ccncc3)c(-c3ccc4c(c3)CC/C4=N\O)[nH]2)cc1,-0.62,-0.49,-0.4,3.04,7.33,6.61,7.1,0.93,0.86,9.22
CCn1c(-c2nonc2N)nc2cnc(Oc3cccc(NC(=O)c4ccc(N(C)C)cc4)c3)cc21,-3.07,0,2.32,0.64,0.04,5.93,2.52,2.96,1.85,3.07
COc1cc(N2CCN(C(C)C)CC2)ccc1Nc1nc(Nc2ccc(F)cc2C(N)=O)c2cc[nH]c2n1,0.04,-0.73,-1.03,15.7,54.7,0.45,-0.19,2.59,3.32,0.77
